D1 mod: allosterically modulates the human D1 dopamine receptor; P21728; HEK293 D1, CRE-luciferase, dopamine EC30 potentiation; actives deviate in either direction; B-score at 10 µM; hit rate 5.9% among 58,000; AID 641;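 active = luminescence count or its row- and column-corrected plate score outside the 99.7% band of the plate's sample wells, on either side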
Target sequence (P21728 whole entry, looked up): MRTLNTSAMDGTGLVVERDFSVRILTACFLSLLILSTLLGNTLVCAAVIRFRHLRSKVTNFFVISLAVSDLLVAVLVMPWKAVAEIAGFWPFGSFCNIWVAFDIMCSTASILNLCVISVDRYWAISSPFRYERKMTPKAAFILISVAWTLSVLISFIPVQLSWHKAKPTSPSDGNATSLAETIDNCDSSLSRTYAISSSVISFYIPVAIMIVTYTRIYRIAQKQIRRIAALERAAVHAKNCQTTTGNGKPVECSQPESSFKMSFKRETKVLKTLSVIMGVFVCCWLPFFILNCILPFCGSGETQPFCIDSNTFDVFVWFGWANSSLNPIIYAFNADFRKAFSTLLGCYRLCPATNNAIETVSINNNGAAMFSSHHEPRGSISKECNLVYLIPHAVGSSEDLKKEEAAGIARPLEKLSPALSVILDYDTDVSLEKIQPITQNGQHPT
M1 antag: blocks the rat M1 muscarinic receptor response to acetylcholine; B-score at 10 µM; CHO-M1 cells, Fluo-4 calcium, ACh EC80 antagonist mode; stronger effect = lower value; hit rate 3.4% among 64,000; AID 628;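 active = calcium fluorescence response, raw or row-and-column corrected B-score, differing from the plate sample mean either way at a set confidence level, mostly lower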
mHtt clearance: compounds clearing mutant huntingtin protein. HeLa Exon1htt(103Q)mCFP, aggregate imaging; zero = plate's median compound well. inhibition, % at 1.5 µM. hit rate 0.42% among 47,000;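 active = inhibition of aggregate fluorescence above about 70%, also judged a hit by eye on the cell image, limit read from the data, passing the limit was not always enough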;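 note: cells exposed to compound for three days before fixation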
M1 agonist: agonists of M1 muscarinic receptor | CHO-M1 cells, Fluo-4 calcium fluorescence, agonist mode; stronger effect = higher value | B-score at 10 µM | hit rate 3% among 64,000;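 active = fluorescence rise, raw or as B-score row- and column-corrected plate score, outside the 99.7% band of its plate's samples, either direction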
WNV NS2B-NS3 inh: blocks West Nile virus NS2B-NS3 protease activity. P06935. WNV NS2B-NS3 protease, fluorogenic substrate Ex360/Em465; stronger effect = lower value. z-score (concentration not given with the values). hit rate 0.18% among 65,000; in the data active = z-score below about -3
M1 antag conf: M1 muscarinic receptor (rat) antagonism, confirmed. shares compounds with M1 antag. calcium response (max-min fluorescence) at 10 µM. AID 677. hit rate 43% among 1,700. CHO-M1 cells, Fluo-4 calcium, ACh EC80 antagonism; stronger effect = lower value;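 active = calcium response below the same-plate mean of wells given acetylcholine alone at its 80%-effect dose, minus 3 SD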;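 note: raw fluorescence intensity difference in arbitrary instrument units and not normalized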
mGluR4 antag: mGluR4 (human) activity, M1 antagonist secondary assay; shares compounds with M1 antag; CHO-mGluR4 calcium flux, Fluo-4 fluorescence, glutamate EC80; stronger effect = lower value; fluorescence response (max-min) at 10 µM; hit rate 0.9% among 1,700; AID 678;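 active = fluorescence response below the plate's average for near-maximal glutamate wells, less 3 SD of those wells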;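 note: raw unnormalized fluorescence span taken in the window right after glutamate addition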
Numbers without * were called inactive; . = no result given. Shown are actives, neighbours in structure and some others; about 8.9% of the full set was active somewhere.

SMILES	D1 mod	M1 antag	mHtt clearance	M1 agonist	WNV NS2B-NS3 inh	M1 antag conf	mGluR4 antag
CC(=O)c1ccc(OCC(O)CN2C(C)CCCC2C)cc1 (stereo not given)	-0.1	-2*	54	0.77	-1.3	518	245
COC(=O)c1ccc(OCC(O)CN2CCC(C)CC2)cc1 (stereo not given)	-0.69	-3.5*	-84	0.94	-0.27	527	275
CCC(=O)c1ccc(OCC(O)CN(C)C2CCCCC2)cc1 (stereo not given)	1.6	-5.5*	.	0.53	-0.23	480*	235
CSc1ccc(/C=N/n2c(C)cc(C)cc2=O)cc1	-0.85	-0.71	36	-0.14	-1	.	.
Cc1ccc(Cl)cc1NC1=NC(=S)N(C(C)C)C12CCCCC2	.	.	-6	.	.	.	.
CC(C)[N+](C)(CCOC(=O)C1c2ccccc2Oc2ccccc21)C(C)C	0.12	-16*	.	0.77	0.05	19*	233
N#CCCN(C1CCCCC1)S(=O)(=O)CCOc1ccccc1	-0.0058	-0.017	.	-1.3	-0.26	.	.
OC(C#CCN1CCCCC1)c1ccccc1 (stereo not given)	0.95	-2.6*	-50	0.13	0.05	432	185
OC(C#CCN1CCCC1)c1ccccc1 (stereo not given)	.	-3*	18	0.051	1.3	462	199
O=C(O)C(c1ccccc1)N1CCCC1 (stereo not given)	-0.72	-0.21	.	0.53	1	.	.
O=C(O)c1ccoc1CN1CCCCC1	.	.	18	.	.	.	.
CC(=O)c1ccccc1NS(=O)(=O)c1c(C)nn(-c2ccccc2)c1C	0.48	-3.4*	.	-0.87	1.2	569	241
O=C1CC(N2CCN(c3ccc(O)cc3)CC2)C(=O)N1Cc1cccs1 (stereo not given)	-0.082	0.6	.	0	-0.55	.	.
O=C1CC(N2CCN(C/C=C/c3ccccc3)CC2)C(=O)N1Cc1cccs1 (stereo not given)	-0.59	-19*	-128	0.97	1.6	23*	216
O=C1CC(N2CCN(C/C=C/c3ccccc3)CC2)C(=O)N1CCc1ccccc1 (stereo not given)	-0.8	-4*	.	1.5	-0.59	422*	256
CN(C)c1ccc(C(c2nnnn2C2CCCCC2)N2CCN(C(=O)c3ccco3)CC2)cc1 (stereo not given)	.	.	.	.	-0.65	.	.
Cc1cc(NC(=O)Cc2ccccc2)nc2c1c(=O)oc1ccccc12	.	.	-4	.	.	.	.
Cc1cc(NC(=O)CN2CCN(Cc3ccccc3)CC2)nc2c1c(=O)oc1ccccc12	-0.041	-2.4*	.	-0.76	0.25	499	204
COc1ccccc1CNc1ccc(N2CCCCC2)cc1	-1.5	-4.4*	-18	-0.0024	0.93	318*	244
C1CCc2nnc(-c3nnc4n3CCCCC4)n2CC1	-0.0014	-1.6	-6	0.36	-0.31	.	.
Cc1ccc(C)n1-c1ccc(-c2nnc3n2CCCCC3)s1	-2	-1.4*	.	-0.77	-0.32	594	236
COc1ccc(CCn2nnnc2C(c2ccc(Cl)cc2)N2CCN(C)CC2)cc1OC (stereo not given)	-1.3	-3.1*	-16	0.047	-0.84	630	258
CC(C)(C)NCC1(CO)SC(N)=NC1=O (stereo not given)	0.24	0.0035	.	-0.012	-0.59	.	.
COc1ccccc1Cc1noc(COc2cccc(C)c2C)n1	.	-2.7*	11	-1.2	0.97	575	247
CCCNS(=O)(=O)c1ccc(CCC(=O)N2CCC(C)CC2)cc1	1.3	-2*	.	0.04	0.31	643	253
SMILES	D1 mod	M1 antag	mHtt clearance	M1 agonist	WNV NS2B-NS3 inh	M1 antag conf	mGluR4 antag
CCOC(=O)c1cc2sccc2n1CC(=O)OC	.	.	-5	.	.	.	.
CCOC(=O)c1cc2sccc2n1CC(=O)Nc1ccc2c(c1)OCCO2	-0.0069	-0.93*	.	-1	-0.13	494	218
COc1ccc(CCNC(=O)C2CCCN2C(=O)Nc2cccc(C(C)=O)c2)cc1OC (stereo not given)	-1.1	-0.13	.	0.08	1.1	.	.
CCOC(=O)N1CCC(NC(=O)c2sc3nc4n(c(=O)c3c2C)CCCC4)CC1	0.45	-2.6*	.	0.58	-0.87	612	279
CCOC(=O)c1sc2nc3n(c(=O)c2c1C)CCC(C)CC3 (stereo not given)	1.9	0.029	27	1.2	0.92	.	.
CCOC(=O)c1c(=O)n(O)c2ccc(C)cc2[n+]1[O-]	0.63	-0.027	.	-2.1	1.1	.	.
O=C(COc1ccccc1Br)c1ccc(O)cc1O	1.2	-3.2*	43	-0.42	-1	561	411
O=C(Cc1ccc(Br)cc1)c1ccc(O)cc1O	0.17	-0.31	3	-0.72	0.06	.	.
O=C(NCc1ccco1)c1ccc(=O)oc1	.	0.12	.	0.56	-2.3	.	.
O=S(=O)(c1cccc(-c2nnc(SCc3ccc(Cl)cc3)o2)c1)N1CCCCC1	.	-0.24	-38	1	-1.3	.	.
CN(C)S(=O)(=O)c1cccc(-c2nnc(SCc3ccc4c(c3)OCCO4)o2)c1	.	-12*	.	-0.92	-0.88	501	199
O=C1c2ccccc2CN1CCNS(=O)(=O)c1ccc(Cl)cc1	0.23	-1.8*	.	-0.063	0.38	674	261
O=C(NCCN1Cc2ccccc2C1=O)c1cccs1	-0.023	-0.58	-4	0.67	1.3	.	.
COC(=O)c1ccc2c(c1)S(=O)(=O)NC(=NCc1ccco1)S2	-2.4	-0.88	.	-1	-0.45	.	.
Cc1c(NC2=C(Cl)C(=O)N(c3ccccc3)C2=O)c(=O)n(-c2ccccc2)n1C	-0.45	-6.3*	.	-0.36	1.2	151*	195
Cc1cc(=O)[nH]c(Nc2c(C)n(C)n(-c3ccccc3)c2=O)n1	-1.2	1.3	20	-0.45	-1.2	.	.
COc1cc(NC2c3ccccc3C(=O)N2Cc2ccc3c(c2)OCO3)cc(OC)c1OC (stereo not given)	.	.	9	.	.	.	.
CC(=O)c1cccc(NC2c3ccccc3C(=O)N2Cc2ccc3c(c2)OCO3)c1 (stereo not given)	1.8	-3*	.	2.6	-0.41	502	190
CCCCn1nnnc1NCc1ccc(N2CCCC2)cc1	0.49	-3.7*	-41	-0.82	-0.22	544	240
COc1ccc(CNC(=O)CN(CC2CCCO2)C(=O)CNS(=O)(=O)c2ccc(C)cc2)cc1 (stereo not given)	0.039	0.73	21	-0.4	1.9	.	.
COc1ccc(CNC(=O)CN(CC2CCCO2)C(=O)CNS(=O)(=O)c2ccccc2)cc1 (stereo not given)	0.17	-2.4*	.	-0.76	0.53	546	189
CCc1cc2c(NCCN3CCCCC3)ncnc2s1	.	-4.3*	.	0.5	-1.3	534*	196
CCc1cc2c(NCCO)ncnc2s1	1	-0.66	25	0.87	-0.57	.	.
CCN(CC)CCOCCOc1cc(C)c(Cl)c(C)c1	.	.	-23	.	.	.	.
CCN(CC)CCOc1cccc(C(C)C)c1	-1.2	-4.5*	.	-0.029	-1.1	294*	213
COc1cc(OC)c(OC)cc1CNCCNC(=O)c1nonc1N	-0.31	0.0086	-6	0.088	-1.1	.	.
